Reference: PubChem BioAssay
The source made the active and inactive calls.

Assays:
[1] = small molecules captured by biotinylated probe aFSTL3 – biochemical, small-molecule microarray, fluorescence 635/667, stem cell growth factor project, primary screen (AID 1064); settings: higher = more signal;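 also: measures binding of the biotinylated anti-FSTL3 antibody to printed compounds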
[2] = binders from COS7 lysate, DM2A8 probe, primary screen, torsin A project, cell lysate, small-molecule microarray, fluorescence 635/667 (AID 1065); settings: higher = more signal, COS7 lysate expressing mutant human TOR1A
[3] = small molecules captured by biotinylated probe aFGF2 – biochemical, small-molecule microarray, fluorescence 635/667, stem cell growth factor project, primary screen (AID 1067); settings: higher = more signal;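 also: measures binding of biotinylated aFGF2 protein to printed compounds on slides; z-score merges feature fluorescence and signal-to-noise across triplicate slides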
[4] = small molecules captured by biotinylated probe aFGF10 – biochemical, small-molecule microarray, fluorescence 635/667, stem cell growth factor project, primary screen (AID 1071); settings: higher = more signal;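 also: score merges 667 nm spot intensity and signal to noise from triplicate slides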
[5] = target: Neurogenic locus notch homolog protein 2 (Homo sapiens) (UniProt Q04721); assay: small molecules binding Notch2 protein – biochemical, small-molecule microarray, 635 nm fluorescence, stem cell growth factors, primary screen (AID 1073); settings: higher = more signal
Chain of Neurogenic locus notch homolog protein 2 (Homo sapiens) (Q04721 whole entry, looked up, canonical isoform): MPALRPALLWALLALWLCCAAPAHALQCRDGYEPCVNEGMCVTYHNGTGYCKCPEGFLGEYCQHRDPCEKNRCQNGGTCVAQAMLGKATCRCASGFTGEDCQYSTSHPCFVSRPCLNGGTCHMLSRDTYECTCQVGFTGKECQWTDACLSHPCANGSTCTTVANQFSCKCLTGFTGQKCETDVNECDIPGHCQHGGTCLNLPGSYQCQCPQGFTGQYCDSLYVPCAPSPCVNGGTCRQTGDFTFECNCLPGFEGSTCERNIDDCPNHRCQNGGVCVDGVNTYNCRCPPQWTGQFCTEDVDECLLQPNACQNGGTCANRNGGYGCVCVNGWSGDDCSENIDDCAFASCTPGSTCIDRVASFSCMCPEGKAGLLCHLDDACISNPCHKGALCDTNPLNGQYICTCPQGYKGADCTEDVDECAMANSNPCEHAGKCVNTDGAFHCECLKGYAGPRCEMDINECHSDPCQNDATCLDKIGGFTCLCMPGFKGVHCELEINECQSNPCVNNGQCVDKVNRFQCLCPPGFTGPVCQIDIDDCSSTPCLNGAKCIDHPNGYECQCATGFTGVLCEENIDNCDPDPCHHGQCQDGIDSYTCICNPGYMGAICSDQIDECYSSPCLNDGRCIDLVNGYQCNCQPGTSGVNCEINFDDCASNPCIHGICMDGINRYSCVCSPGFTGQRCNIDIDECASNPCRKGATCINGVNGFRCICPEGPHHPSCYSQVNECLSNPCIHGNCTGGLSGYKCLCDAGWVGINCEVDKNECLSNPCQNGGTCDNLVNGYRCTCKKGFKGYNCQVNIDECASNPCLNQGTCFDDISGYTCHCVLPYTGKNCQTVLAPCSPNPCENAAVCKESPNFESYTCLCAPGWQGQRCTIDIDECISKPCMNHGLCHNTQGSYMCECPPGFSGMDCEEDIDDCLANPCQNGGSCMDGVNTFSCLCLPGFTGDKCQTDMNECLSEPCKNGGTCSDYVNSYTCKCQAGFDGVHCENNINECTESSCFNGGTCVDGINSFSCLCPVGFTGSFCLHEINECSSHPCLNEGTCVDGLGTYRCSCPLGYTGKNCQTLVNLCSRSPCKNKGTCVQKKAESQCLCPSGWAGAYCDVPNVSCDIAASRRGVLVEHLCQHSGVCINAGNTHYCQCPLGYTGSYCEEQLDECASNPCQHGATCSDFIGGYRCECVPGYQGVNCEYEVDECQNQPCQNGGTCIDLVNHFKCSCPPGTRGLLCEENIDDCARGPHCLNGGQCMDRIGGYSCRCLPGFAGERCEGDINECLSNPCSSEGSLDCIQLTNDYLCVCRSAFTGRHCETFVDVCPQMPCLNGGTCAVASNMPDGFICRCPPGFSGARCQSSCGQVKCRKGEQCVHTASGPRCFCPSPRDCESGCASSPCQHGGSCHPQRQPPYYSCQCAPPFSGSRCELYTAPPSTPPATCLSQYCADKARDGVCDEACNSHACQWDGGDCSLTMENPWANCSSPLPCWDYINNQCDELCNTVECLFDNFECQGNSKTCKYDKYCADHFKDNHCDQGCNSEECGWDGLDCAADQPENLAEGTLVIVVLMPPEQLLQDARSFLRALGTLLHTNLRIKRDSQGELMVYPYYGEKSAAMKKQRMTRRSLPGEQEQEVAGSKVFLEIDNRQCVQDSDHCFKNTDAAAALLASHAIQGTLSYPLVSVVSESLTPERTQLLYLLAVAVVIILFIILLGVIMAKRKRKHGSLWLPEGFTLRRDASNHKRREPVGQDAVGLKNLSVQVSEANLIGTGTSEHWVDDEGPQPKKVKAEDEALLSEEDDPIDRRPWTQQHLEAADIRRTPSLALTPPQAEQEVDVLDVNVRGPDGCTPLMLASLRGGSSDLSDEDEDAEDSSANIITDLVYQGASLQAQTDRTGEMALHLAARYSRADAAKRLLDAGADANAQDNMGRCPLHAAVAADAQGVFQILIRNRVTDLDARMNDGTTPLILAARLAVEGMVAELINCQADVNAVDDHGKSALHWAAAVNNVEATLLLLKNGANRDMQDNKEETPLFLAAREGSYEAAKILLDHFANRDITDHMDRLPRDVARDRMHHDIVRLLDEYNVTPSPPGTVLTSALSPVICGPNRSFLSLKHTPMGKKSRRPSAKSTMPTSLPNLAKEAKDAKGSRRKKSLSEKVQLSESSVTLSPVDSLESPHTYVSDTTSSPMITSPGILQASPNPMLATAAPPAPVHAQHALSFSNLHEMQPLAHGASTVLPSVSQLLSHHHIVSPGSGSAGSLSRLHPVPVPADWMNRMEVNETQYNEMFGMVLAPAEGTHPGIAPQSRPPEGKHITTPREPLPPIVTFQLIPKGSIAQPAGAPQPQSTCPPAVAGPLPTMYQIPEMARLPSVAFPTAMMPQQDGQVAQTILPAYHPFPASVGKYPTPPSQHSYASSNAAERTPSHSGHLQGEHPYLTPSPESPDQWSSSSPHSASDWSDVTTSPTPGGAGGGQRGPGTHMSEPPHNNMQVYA

[6] = target: Pro-neuregulin-1, membrane-bound isoform (Homo sapiens) (UniProt Q02297); assay: small molecules binding neuregulin-1 protein – biochemical, small-molecule microarray, fluorescence 635/667, psychiatric disease protein project, primary screen (AID 1075); settings: NRG1 binding, 635 nm fluorescence, higher = more signal;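 also: score combines 667 nm spot fluorescence with signal to noise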
Chain of Pro-neuregulin-1, membrane-bound isoform (Homo sapiens) (Q02297 whole entry, looked up, the tested form may be a part, canonical isoform): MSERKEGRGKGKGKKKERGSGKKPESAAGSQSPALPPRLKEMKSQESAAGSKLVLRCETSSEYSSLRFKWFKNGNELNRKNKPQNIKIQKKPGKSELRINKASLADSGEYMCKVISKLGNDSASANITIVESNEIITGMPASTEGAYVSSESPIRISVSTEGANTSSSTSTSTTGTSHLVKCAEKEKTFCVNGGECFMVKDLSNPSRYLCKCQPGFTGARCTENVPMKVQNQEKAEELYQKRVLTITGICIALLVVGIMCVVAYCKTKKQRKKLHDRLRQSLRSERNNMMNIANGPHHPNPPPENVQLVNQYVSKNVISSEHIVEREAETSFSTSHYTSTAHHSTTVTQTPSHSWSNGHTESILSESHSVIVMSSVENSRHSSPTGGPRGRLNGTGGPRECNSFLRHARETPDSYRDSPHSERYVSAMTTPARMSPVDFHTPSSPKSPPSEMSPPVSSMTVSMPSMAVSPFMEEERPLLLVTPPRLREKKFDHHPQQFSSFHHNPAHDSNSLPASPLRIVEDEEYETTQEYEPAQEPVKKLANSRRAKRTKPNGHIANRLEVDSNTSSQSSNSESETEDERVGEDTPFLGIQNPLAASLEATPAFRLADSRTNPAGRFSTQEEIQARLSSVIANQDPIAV

[7] = tested on: Neuregulin-1 EGF-like domain; assay: small molecules binding NRG1 EGF domain – biochemical, small-molecule microarray, 635 nm fluorescence, primary screen (AID 1081); settings: higher = more signal;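 also: binding of the protein to compounds printed on small-molecule microarray slides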
[8] = FRG1 expression reporter modulators in myotubes – cell-based, C2C12 myotubes, firefly/Renilla luciferase, luminescence, FRG1 inhibition for FSHD, primary screen (AID 1084); settings: FRG1 promoter luciferase, higher = more signal, called active from +8 up or from −8 down
[9] = small molecules captured by biotinylated probe aFST – biochemical, small-molecule microarray, fluorescence 635/667, stem cell growth factor project, primary screen (AID 1086); settings: higher = more signal;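 also: score merges 667 nm fluorescence with signal-to-noise of each printed compound spot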
[10] = binders of probe aHhip on microarray, primary screen, stem cell growth factor project, biochemical, small-molecule microarray, fluorescence 635/667 (AID 1087); settings: higher = more signal;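 also: score merges spot fluorescence at 667nm with spot signal to noise ratio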

SMILES | composite z-score [1] | composite z-score [2] | composite z-score [3] | composite z-score [4] | composite z-score [5] | composite z-score [6] | composite z-score [7] | z-score [8] | composite z-score [9] | composite z-score [10]
COCCOC(=O)N1C(=O)[C@@]2(c3cc(C#CC4(O)CCCCCC4)ccc31)[C@H](c1ccc(OCCO)cc1)N1[C@H](c3ccccc3)[C@H](c3ccccc3)OC(=O)[C@H]1[C@@H]2C(=O)NC[C@H](O)c1ccccc1 | -0.0536 | 1.11 | -0.0444 | 0.66 | 0.837 | 1.55 | 1.13 | -0.294 (inactive) | 0.29 | -0.0994
CO[C@H]1COC(=O)[C@@H]2CCCN2C(=O)[C@@H](C)COC(=O)CC=C[C@@H]1C | -0.553 | 1.69 | -0.118 | 0.624 | 0.0761 | -0.446 | 0.997 | 0.36 (inactive) | 0.107 | -0.249
CN1C(=O)C2C=CC(C(O)C(c3ccccc3)c3ccccc3)N(NC(=O)OC(C)(C)C)C2C1=O (stereo not given) | 1.16 | 0.868 | 0.448 | 1.09 | 1.73 | 1.99 | 1.22 | 0.745 (inactive) | 1.79 | -0.116
CC1(C)OCC(C(O)C2=CCCCC2=O)CO1 (stereo not given) | -0.495 | 0.547 | -0.0607 | 0.54 | 0.214 | 0.366 | 0.979 | 0.119 (inactive) | 0.753 | 0.065
COC(=O)CC1OC1[C@H](C)[C@@H](OC)C(C)C (stereo not given in full) | -0.243 | -0.0917 | -0.201 | 0.123 | -0.624 | -0.407 | -0.102 | 1.24 (inactive) | 0.0068 | -0.316
O=C1[C@H]2[C@H]3[C@H](O)[C@H](O)CC(=NOCc4ccccc4)[C@@H]3CC[C@H]2C(=O)N1C1CCCCC1 | -0.116 | 0.487 | -0.098 | 0.292 | 0.0141 | 1.1 | 0.564 | 0.32 (inactive) | 0.0422 | 0.0024
[N-]=[N+]=Nc1ccccc1C[C@@]1(C(N)=O)N=C(c2ccc(OCCCO)cc2)O[C@@H]1c1ccccc1 | 1.57 | 0.49 | 0.0249 | 0.296 | 0.975 | 1.05 | 1.16 | 1.23 (inactive) | 0.784 | -0.181
COC(=O)[C@H](C)NC(=O)CCC1CC(OC(=O)NCCc2ccc(F)cc2)CC2(CCCC(COC(=O)NCC(c3ccccc3)c3ccccc3)O2)O1 (stereo not given in full) | -0.342 | -0.266 | -0.124 | 0.462 | 1.29 | 0.846 | 1.2 | 1.38 (inactive) | 0.107 | -0.247
COc1ccc(O[C@H]2C=C[C@@H](c3ccccc3)O[C@@H]2COC(=O)CCC(C)=NO[C@@H](C)c2cc(-c3c(C)cc(C)cc3C)no2)cc1 | -0.0675 | -0.499 | -0.199 | -0.522 | -1.07 | -0.524 | -1.08 | 0.0014 (inactive) | -0.666 | -0.237
CCOC(=O)CCN1C(=O)[C@H]2[C@H]3[C@H](O)[C@H](O)CC(=NOC[C@@H](O)COCc4ccco4)[C@H]3CC[C@H]2C1=O | -0.528 | -0.0277 | -0.0996 | 0.483 | 0.722 | 0.035 | 0.148 | 0.122 (inactive) | 0.132 | 0.28
CC(C)(C)N1C(=O)[C@H]2[C@H]3[C@H](O)[C@H](O)CC(=NO[C@@H]4O[C@H](CO)[C@@H](O)[C@H](O)[C@H]4O)[C@@H]3CC[C@H]2C1=O | -0.549 | -0.151 | -0.0854 | 0.705 | 0.572 | 0.722 | 1.08 | 0.677 (inactive) | 0.135 | -0.0994
O=C1C[C@@H](O)[C@@H](O)[C@@H]2[C@@H]3C(=O)N(Cc4ccc5c(c4)OCO5)C(=O)[C@@H]3CC[C@@H]12 | -0.612 | 0.196 | -0.149 | 0.833 | 0.651 | -0.13 | 0.568 | 0.324 (inactive) | 0.278 | 0.065
CC(C)=C1C(=O)C(c2ccccc2)=C2CN3C(=O)N(CCc4ccccc4)C(=O)[C@]3(Cc3ccc(F)cc3)[C@H]21 | 0.565 | -0.65 | 0.0547 | -0.247 | -1.09 | 1.3 | 0.134 | -0.0896 (inactive) | 0.841 | 0.0722
Cc1cc2c(nc1C)CCCN2CC(O)CN1CCN(C)CC1 (stereo not given) | 0.499 | 0.382 | 0.0138 | 0.575 | 0.273 | 0.462 | 0.346 | -0.323 (inactive) | 0.758 | 0.744
O=C1[C@H]2[C@H]3[C@H](O)[C@H](O)CC(=NO[C@@H]4O[C@H](CO)[C@@H](O)[C@H](O)[C@H]4O)[C@@H]3CC[C@H]2C(=O)N1Cc1ccccc1 | -0.466 | 1.08 | -0.074 | 0.312 | 0.595 | -0.516 | -0.9 | -0.7 (inactive) | 0.756 | -0.0994
COc1ccc(OC[C@H]2Cc3c(-c4ccccc4)nc4c(c3CO2)CN(CCOc2ccccc2)CC4)cc1 | -0.133 | 0.228 | -0.172 | 0.79 | 1.16 | 0.679 | 1.11 | 0.114 (inactive) | 0.491 | -0.0618
CC(C)CN1CCc2nc(-c3ccccc3)c3c(c2CC1)CO[C@@H](C)C3 | 0.0816 | 0.252 | -0.0594 | 0.309 | 0.834 | -0.117 | 0.132 | -0.867 (inactive) | 0.594 | 0.394
CCOC(=O)NN=C1C[C@@H](O)[C@@H](O)[C@@H]2[C@@H]3C(=O)N(C[C@@H]4CCCO4)C(=O)[C@@H]3CC[C@@H]12 | -0.216 | 0.0306 | -0.0786 | 0.454 | 0.453 | 0.121 | 0.69 | 0.52 (inactive) | 0.0701 | -0.0994
CO[C@@H]1COC(=O)CC=C[C@@H](C)[C@@H]2C=C[C@H](O)[C@@H](COC(=O)[C@H](C)NC(=O)CC=C[C@H]1C)O2 | -0.556 | 0.977 | -0.15 | 0.321 | 0.268 | -0.497 | 0.849 | 0.361 (inactive) | 0.277 | 0.351
C=COC[C@H]1CN2[C@@H](CC[C@@H](C)[C@@H]2c2ccc(Br)cc2)C(=O)O1 | -0.6 | 0.268 | -0.151 | 0.581 | 0.793 | 0.0578 | 1.12 | -0.688 (inactive) | 0.355 | 0.0373
CCOC(=O)C[C@H]1[C@H](OC(=O)c2cc3ccccc3oc2=O)[C@@H](NC(=O)c2ccc3ccccc3n2)c2cc(OCCCO)ccc2N1C(=O)c1ccccc1 | -0.189 | 0.459 | -0.0455 | 0.706 | 0.302 | 0.0269 | 0.736 | 0.331 (inactive) | 0.353 | -0.383
CC(CCN1CCCCc2nc(C)c(C)cc21)=NOC(C)CN1CCCCc2nc(C)c(C)cc21 (stereo not given) | -0.275 | 1.93 | -0.15 | 0.682 | 1.48 | 0.963 | 1.28 | 0.748 (inactive) | 0.907 | 0.0174
COc1ccc([Si](C)(C)[C@H]2[C@H](CC(=O)N3CCC[C@H]3CO)O[C@@]3(C(=O)N(Cc4cccc(N5C(=O)COc6ccccc65)c4)c4ccccc43)[C@@H]2C)cc1 | -0.126 | 0.149 | -0.0148 | 0.893 | 0.308 | 0.563 | 0.983 | -4.78 (inactive) | -0.0678 | -0.0994
CO[C@@H]1COC(=O)CC=C[C@@H](C)COC(=O)[C@H](COCc2ccccc2)NC(=O)CC=C[C@H]1C | -0.611 | 2.32 | -0.162 | -0.903 | -0.75 | -0.698 | -0.0535 | -1.05 (inactive) | -0.268 | 0.0749
O=C1[C@H]2[C@H]3[C@H](O)[C@H](O)CC(=NOC[C@@H](O)COCc4ccco4)[C@H]3CC[C@H]2C(=O)N1c1cccc(Oc2ccccc2)c1 | -0.0639 | 1.55 | -0.187 | -0.0105 | -1.31 | 0.141 | 0.603 | -0.425 (inactive) | -0.266 | -0.16
O=C1C[C@@H](O)[C@@H](O)[C@@H]2[C@@H]3C(=O)N(C4CCCCC4)C(=O)[C@@H]3CC[C@H]12 | -0.472 | 0.176 | -0.0638 | 0.593 | 0.698 | 0.0523 | 0.797 | 0.65 (inactive) | -0.22 | -0.511
Cn1cccc1C(O)C1C=CC2C(=O)NC(=O)C2N1Nc1ccccn1 (stereo not given) | -0.177 | 0.124 | -0.179 | -0.0312 | 0.359 | 0.782 | 0.371 | 1.63 (inactive) | 0.339 | 0.0053
